# Source: article PMC7862700, “An all-to-all approach to the identification of sequence-specific readers for epigenetic DNA modifications on cytosine”
# Key:
# Assay in all cases: DAPPL (digital affinity profiling via proximity ligation, sequencing); 10 mM Tris-HCl pH 7.5, 50 mM NaCl, 1 mM DTT, 4% glycerol, room temperature, 30 min; GST-TFs on glutathione beads, 16-mer random dsDNA library, 0.1% formaldehyde crosslink after washing; high values mean tight binding
# Conditions in all cases: protein: recombinant; tags: N-terminal GST; dsDNA, one strand shown
# FLI1 = molecular target: T1, FLI1 (Homo sapiens, UniProt Q01543 1-452)
# T1 sequence: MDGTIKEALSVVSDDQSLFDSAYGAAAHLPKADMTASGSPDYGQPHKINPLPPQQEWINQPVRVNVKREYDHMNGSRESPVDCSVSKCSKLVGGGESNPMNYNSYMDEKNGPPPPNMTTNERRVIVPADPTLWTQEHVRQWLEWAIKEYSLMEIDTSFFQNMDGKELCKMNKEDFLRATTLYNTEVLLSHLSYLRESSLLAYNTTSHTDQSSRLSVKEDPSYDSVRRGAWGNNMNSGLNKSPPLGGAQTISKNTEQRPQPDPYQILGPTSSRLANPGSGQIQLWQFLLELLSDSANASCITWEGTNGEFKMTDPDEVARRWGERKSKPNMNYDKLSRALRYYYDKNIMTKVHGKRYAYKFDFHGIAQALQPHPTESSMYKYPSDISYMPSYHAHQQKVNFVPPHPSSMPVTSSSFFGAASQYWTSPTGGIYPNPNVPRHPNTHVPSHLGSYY
# In short: (§1)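 Binding signal is defined as a hexamer's read frequency for one factor over its frequency for the tag-only sample. To obtain reads, GST-fused human transcription factors were expressed in yeast, captured on glutathione beads, barcoded with DNA and pooled with that sample. Pools met 200 nmole of a 16-mer random double-stranded DNA library in Tris/NaCl/DTT/glycerol buffer for 30 min at room temperature before washing, 0.1% formaldehyde crosslinking, proximity ligation (BsaI/T4 ligase, 1 h, 37 °C), PCR and Illumina NextSeq500 sequencing.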
# ELK1 = molecular target: T2, ELK1 (Homo sapiens, UniProt P19419 1-428)
# T2 sequence: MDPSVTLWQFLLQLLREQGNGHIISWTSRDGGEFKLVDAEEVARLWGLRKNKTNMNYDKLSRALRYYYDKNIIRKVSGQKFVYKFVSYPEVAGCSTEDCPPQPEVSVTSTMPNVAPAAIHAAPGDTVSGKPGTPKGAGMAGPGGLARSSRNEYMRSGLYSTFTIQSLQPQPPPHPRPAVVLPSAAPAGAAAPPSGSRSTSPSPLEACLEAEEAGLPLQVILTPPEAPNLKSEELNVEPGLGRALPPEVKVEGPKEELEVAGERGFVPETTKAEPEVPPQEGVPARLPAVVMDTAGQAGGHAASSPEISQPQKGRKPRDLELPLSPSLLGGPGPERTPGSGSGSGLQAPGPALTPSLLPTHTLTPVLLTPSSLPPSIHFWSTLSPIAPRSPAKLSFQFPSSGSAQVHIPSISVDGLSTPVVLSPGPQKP
# In short: as §1
# GABPA = molecular target: T3, GABPA (Homo sapiens, UniProt Q06546 1-454)
# T3 sequence: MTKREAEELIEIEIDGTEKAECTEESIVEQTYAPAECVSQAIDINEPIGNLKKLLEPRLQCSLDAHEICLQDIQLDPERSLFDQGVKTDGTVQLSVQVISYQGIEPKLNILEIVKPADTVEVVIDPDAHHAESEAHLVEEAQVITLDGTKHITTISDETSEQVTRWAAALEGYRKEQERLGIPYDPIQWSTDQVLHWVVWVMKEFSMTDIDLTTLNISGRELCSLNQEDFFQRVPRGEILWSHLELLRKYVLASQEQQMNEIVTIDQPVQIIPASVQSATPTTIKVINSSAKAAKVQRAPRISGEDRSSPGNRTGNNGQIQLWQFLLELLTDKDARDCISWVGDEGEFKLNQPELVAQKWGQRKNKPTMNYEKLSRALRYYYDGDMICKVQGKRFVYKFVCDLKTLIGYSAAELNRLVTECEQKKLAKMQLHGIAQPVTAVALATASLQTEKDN
# In short: as §1
# ERG = molecular target: T4, ERG (Homo sapiens, UniProt P11308 1-479)
# T4 sequence: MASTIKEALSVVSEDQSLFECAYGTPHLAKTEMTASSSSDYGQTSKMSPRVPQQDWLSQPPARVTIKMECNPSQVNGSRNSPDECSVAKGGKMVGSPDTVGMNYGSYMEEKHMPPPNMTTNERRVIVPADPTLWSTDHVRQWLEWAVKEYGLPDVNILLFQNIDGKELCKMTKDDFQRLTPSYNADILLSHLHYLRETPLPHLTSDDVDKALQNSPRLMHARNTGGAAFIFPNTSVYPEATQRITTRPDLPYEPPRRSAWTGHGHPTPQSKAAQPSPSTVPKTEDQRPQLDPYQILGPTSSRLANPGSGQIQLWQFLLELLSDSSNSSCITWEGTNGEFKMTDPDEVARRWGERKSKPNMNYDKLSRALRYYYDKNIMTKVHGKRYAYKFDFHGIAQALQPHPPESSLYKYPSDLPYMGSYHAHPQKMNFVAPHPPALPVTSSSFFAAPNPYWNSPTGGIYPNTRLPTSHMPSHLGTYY
# In short: as §1
# ELF1 = ELF1 (Homo sapiens, UniProt P32519 1-619)
# ELF1, sequence (P32519 whole entry): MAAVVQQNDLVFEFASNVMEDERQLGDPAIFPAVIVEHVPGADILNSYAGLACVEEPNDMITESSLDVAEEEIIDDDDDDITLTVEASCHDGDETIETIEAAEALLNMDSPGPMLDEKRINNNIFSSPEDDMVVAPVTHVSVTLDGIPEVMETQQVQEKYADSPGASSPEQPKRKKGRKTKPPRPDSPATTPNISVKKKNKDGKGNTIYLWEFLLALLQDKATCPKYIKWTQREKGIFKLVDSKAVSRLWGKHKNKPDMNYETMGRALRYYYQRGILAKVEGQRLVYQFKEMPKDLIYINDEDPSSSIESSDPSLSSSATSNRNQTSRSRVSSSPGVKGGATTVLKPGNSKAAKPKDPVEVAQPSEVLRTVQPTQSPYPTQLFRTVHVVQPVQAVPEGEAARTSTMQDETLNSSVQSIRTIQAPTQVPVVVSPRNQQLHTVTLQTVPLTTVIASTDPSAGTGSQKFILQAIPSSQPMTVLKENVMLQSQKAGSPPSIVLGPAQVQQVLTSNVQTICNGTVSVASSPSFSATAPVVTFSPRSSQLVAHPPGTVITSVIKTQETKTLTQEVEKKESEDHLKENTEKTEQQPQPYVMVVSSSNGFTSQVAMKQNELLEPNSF
# In short: as §1
# EHF = molecular target: T5, EHF (Homo sapiens, UniProt Q9NZC4 1-300)
# T5 sequence: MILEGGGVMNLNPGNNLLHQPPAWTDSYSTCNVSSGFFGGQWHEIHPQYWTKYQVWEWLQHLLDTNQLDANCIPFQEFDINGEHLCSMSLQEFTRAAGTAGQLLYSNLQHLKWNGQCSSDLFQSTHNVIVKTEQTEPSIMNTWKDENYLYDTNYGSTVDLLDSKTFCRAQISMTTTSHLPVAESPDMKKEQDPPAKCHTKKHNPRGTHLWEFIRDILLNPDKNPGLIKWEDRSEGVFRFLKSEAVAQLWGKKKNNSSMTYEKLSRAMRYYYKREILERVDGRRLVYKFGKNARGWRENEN
# In short: as §1
# SPI1 = SPI1 (Homo sapiens, UniProt P17947 1-270)
# In short: as §1
# SPIB = SPIB (Homo sapiens, UniProt Q01892 1-262)
# SPIB, sequence (Q01892 whole entry): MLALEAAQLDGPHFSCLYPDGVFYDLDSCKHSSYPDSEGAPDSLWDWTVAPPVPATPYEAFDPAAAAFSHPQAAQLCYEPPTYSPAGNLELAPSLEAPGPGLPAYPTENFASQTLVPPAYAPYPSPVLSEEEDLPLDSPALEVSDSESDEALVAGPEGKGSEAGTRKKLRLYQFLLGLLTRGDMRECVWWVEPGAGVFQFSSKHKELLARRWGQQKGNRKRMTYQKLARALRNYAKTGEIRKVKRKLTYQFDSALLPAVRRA
# In short: as §1
# ELK3 = molecular target: T6, ELK3 (Homo sapiens, UniProt P41970 1-407)
# T6 sequence: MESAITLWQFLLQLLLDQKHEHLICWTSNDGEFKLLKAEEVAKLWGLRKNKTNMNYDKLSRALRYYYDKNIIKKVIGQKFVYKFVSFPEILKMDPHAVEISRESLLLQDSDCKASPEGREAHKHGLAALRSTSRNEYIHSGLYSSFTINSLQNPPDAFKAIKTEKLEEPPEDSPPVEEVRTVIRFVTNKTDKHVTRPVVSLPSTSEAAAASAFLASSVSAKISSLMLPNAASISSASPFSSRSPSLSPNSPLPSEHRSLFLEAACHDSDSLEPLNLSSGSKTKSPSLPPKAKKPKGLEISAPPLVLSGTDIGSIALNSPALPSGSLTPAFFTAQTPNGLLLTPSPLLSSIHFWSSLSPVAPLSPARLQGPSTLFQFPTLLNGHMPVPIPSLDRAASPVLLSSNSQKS
# In short: as §1
# FEV = molecular target: T7, FEV (Homo sapiens, UniProt Q99581 1-238)
# T7 sequence: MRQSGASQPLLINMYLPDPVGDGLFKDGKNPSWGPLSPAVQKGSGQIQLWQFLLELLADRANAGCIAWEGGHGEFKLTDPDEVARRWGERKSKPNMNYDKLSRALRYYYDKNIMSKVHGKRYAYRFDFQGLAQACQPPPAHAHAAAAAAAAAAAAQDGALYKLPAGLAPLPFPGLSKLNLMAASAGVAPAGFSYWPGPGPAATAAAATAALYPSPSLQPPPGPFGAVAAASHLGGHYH
# In short: as §1
# ETV5 = ETV5 (Homo sapiens, UniProt P41161 1-510)
# ETV5, sequence (P41161 whole entry): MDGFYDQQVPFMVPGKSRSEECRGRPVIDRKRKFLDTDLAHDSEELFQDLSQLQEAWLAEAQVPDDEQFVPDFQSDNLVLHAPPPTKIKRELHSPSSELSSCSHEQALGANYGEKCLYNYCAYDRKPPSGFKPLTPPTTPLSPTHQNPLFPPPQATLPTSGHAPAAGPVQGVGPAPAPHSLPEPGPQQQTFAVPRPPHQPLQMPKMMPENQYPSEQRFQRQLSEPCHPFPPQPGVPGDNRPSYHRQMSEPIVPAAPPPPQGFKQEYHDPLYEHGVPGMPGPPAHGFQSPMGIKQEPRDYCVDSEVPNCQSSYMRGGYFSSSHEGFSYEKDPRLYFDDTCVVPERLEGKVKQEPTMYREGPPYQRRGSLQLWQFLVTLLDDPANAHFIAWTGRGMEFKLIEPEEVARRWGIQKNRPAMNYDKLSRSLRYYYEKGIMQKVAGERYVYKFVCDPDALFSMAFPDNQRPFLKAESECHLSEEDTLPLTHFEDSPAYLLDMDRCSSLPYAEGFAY
# In short: as §1
# SPIC = molecular target: T8, SPIC (Homo sapiens, UniProt Q8N5J4 1-248)
# T8 sequence: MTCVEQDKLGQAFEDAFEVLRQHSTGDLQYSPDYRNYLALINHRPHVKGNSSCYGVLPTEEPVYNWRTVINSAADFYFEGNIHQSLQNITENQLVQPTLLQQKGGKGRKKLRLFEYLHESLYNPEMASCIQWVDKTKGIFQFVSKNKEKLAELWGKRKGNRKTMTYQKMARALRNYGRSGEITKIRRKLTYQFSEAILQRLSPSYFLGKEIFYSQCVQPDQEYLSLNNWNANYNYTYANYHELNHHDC
# In short: as §1
# ETV1 = ETV1 (Homo sapiens, UniProt P50549 1-477)
# ETV1, sequence (P50549 whole entry): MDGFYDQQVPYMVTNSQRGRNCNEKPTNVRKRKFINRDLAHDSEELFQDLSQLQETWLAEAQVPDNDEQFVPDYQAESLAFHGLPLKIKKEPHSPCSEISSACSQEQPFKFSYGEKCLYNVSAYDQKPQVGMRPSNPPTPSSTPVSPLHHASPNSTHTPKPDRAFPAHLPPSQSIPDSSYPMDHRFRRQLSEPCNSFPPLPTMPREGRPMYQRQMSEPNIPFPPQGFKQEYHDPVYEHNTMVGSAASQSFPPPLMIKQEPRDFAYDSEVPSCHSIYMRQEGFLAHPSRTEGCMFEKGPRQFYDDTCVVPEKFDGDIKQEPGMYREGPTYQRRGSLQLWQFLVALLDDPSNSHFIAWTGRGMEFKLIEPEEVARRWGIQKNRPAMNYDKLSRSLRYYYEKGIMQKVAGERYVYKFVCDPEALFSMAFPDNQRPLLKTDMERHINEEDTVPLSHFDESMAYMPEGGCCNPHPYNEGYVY
# In short: as §1
# ERF = molecular target: T9, ERF (Homo sapiens, UniProt P50548 1-548)
# T9 sequence: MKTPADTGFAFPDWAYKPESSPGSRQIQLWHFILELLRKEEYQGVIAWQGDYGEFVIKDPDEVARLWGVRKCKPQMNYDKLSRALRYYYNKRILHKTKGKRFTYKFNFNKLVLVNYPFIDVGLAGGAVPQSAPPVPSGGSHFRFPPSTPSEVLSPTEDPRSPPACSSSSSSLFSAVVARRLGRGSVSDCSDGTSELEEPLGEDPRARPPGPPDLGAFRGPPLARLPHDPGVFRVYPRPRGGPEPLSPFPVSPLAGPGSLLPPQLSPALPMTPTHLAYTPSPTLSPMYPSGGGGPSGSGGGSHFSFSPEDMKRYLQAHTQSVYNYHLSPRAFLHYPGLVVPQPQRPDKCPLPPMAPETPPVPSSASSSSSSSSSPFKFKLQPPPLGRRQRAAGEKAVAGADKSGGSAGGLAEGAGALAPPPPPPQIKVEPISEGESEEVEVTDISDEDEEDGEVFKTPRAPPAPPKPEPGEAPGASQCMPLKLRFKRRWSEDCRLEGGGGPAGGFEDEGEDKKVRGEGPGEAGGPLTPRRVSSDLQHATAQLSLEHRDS
# In short: as §1
# ETV3L = molecular target: T10, ETV3L (Homo sapiens, UniProt Q6ZN32 1-361)
# T10 sequence: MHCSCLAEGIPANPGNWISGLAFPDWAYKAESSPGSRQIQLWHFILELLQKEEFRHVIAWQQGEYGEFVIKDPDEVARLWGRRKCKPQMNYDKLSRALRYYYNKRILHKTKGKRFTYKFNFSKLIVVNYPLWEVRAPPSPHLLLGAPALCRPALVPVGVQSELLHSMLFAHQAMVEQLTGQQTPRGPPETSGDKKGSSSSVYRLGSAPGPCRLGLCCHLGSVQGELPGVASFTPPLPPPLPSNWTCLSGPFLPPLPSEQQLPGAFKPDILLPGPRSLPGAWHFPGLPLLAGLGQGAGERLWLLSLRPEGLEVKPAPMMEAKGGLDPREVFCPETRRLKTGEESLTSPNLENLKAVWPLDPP
# In short: as §1
# ETS2 = molecular target: T11, ETS2 (Homo sapiens, UniProt P15036 1-469)
# T11 sequence: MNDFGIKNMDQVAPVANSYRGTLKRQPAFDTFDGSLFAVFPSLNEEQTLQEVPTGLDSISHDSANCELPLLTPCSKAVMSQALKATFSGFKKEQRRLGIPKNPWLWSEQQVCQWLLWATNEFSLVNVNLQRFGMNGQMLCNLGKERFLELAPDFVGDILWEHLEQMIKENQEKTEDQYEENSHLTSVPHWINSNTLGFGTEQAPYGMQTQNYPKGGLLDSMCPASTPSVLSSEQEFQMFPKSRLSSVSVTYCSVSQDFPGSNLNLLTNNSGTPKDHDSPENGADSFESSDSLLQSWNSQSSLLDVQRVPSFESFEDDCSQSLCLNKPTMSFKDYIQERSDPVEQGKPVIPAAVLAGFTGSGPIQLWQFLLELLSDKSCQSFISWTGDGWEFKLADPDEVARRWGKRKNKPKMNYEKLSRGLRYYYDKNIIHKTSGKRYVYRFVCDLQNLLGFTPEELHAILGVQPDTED
# In short: as §1
# ETV3 = molecular target: T12, ETV3 (Homo sapiens, UniProt P41162-2 1-143)
# T12 sequence: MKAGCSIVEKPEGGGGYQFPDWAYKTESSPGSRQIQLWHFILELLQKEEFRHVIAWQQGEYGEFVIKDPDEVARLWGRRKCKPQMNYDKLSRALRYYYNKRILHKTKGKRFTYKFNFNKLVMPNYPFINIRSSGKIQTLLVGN
# In short: as §1
# ETV6 = ETV6 (Homo sapiens, UniProt P41212 1-452)
# ETV6, sequence (P41212 whole entry): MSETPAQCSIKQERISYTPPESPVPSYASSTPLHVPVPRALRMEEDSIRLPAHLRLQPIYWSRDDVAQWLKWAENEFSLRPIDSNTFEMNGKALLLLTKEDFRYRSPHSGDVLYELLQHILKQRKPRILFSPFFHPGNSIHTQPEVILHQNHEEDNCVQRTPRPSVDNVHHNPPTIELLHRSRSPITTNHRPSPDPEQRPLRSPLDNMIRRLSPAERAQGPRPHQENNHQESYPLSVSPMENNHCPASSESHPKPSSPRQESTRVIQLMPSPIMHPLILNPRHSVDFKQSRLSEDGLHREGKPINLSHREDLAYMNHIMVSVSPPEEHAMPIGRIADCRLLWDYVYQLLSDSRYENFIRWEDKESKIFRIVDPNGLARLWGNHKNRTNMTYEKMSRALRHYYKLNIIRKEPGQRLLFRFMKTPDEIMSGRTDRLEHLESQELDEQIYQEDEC
# In short: as §1
sequence,measurement,setting,value
AGTGGT,binding signal,FLI1,"1.04 fold enrichment (6-mer frequency, TF over GST control)"
same,binding signal,ELK1,"1.03 fold enrichment (6-mer frequency, TF over GST control)"
same,binding signal,GABPA,"1.09 fold enrichment (6-mer frequency, TF over GST control)"
same,binding signal,ERG,"1.06 fold enrichment (6-mer frequency, TF over GST control)"
same,binding signal,ELF1,"1.06 fold enrichment (6-mer frequency, TF over GST control)"
same,binding signal,EHF,"1.11 fold enrichment (6-mer frequency, TF over GST control)"
same,binding signal,SPI1,"1.42 fold enrichment (6-mer frequency, TF over GST control)"
same,binding signal,SPIB,"1.22 fold enrichment (6-mer frequency, TF over GST control)"
same,binding signal,ELK3,"1.15 fold enrichment (6-mer frequency, TF over GST control)"
same,binding signal,FEV,"1.02 fold enrichment (6-mer frequency, TF over GST control)"
same,binding signal,ETV5,"1.14 fold enrichment (6-mer frequency, TF over GST control)"
same,binding signal,SPIC,"1.22 fold enrichment (6-mer frequency, TF over GST control)"
same,binding signal,ETV1,"1.02 fold enrichment (6-mer frequency, TF over GST control)"
same,binding signal,ERF,"1.14 fold enrichment (6-mer frequency, TF over GST control)"
same,binding signal,ETV3L,"1.06 fold enrichment (6-mer frequency, TF over GST control)"
same,binding signal,ETS2,"1.12 fold enrichment (6-mer frequency, TF over GST control)"
same,binding signal,ETV3,"1.09 fold enrichment (6-mer frequency, TF over GST control)"
same,binding signal,ETV6,"1.11 fold enrichment (6-mer frequency, TF over GST control)"
